In PubChem BioAssay (NCATS) one finds max response, Potency and outcome data, which are given here for 34 compounds.

“And” between values parts separate entries of the source, which are not always exact repeats. Equal values may be shown once. Unmarked numbers belong to inactive results. Inconclusive results are not listed. The source made the active and inactive calls. Unless noted, calls come from the whole dose curve; as a rule, active = well fitted curve in the direction sought with a large enough effect; inconclusive = small, poorly fitted or top-dose-only effect, or another doubt; inactive = no such curve, though single readings can be large; an effect the other way counts as inactive or inconclusive.

The target of assay [1] is Peroxisome proliferator-activated receptor alpha (Homo sapiens) (UniProt Q07869). The assay is described as follows: qHTS assay for small molecule agonists of the peroxisome proliferator-activated receptor alpha (PPARalpha) signaling pathway (AID 651778). For max response: % of control where 0% means no effect. Note: potency is the fitted concentration of half-maximal effect. As to conditions: PathHunter PPARalpha complementation, chemiluminescence, 6 h; max response: stronger effect = higher value. In outline:
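Enzyme-fragment complementation assay in which ligand-bound PPARalpha translocates and forms an active enzyme that generates chemiluminescence. Cells were plated overnight, exposed to compound for 6 hr at 37 C, and then given detection reagent for 60 min at room temperature.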

For assay [2], the target named is Nuclear receptor ROR-gamma (Homo sapiens) (UniProt P51449). The assay is described as follows: qHTS assay for small molecule antagonists of the retinoid-related orphan receptor gamma (ROR-gamma) signaling pathway (AID 651802). Note: nearly all actives have a fitted effect of over 60% in size. Note: potency is the fitted concentration of half-maximal effect. As to conditions: ROR-gamma antagonist cell reporter assay; series mostly up to 92.2 µM. In a few lines: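 CHO, TET-inducible ROR + RORE-LUC reporter, 1536-well qHTS. Compound pinned, doxycycline added, 16hr 37C/5% CO2. ONE-Glo, 30 min RT, luminescence; signal drop scored as antagonism.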

Assay [3] can be described thus: qHTS assay for small molecule agonists of the antioxidant response element (ARE) signaling pathway measured by Nrf2-dependant transcriptional activity (AID 720636; active = well fitted curve in the direction sought with a large enough effect in the repeat runs; an effect the other way counts as inactive or inconclusive; note: potency is the fitted concentration of half-maximal effect). To be noted: ARE-luc HepG2, Nrf2 luciferase reporter, 16 h; series mostly up to 92.4 µM. In a few lines: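 Reporter gene assay, HepG2 ARE-luc: 16 hr compound, 37 C, 5% CO2; read-out luciferase luminescence.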

Assay [4] in a line: qHTS assay for small molecule antagonists of the retinoid-related orphan receptor gamma (ROR-gamma) signaling pathway - cell viability counter screen (AID 720652; active = well fitted curve in the direction sought with a large enough effect in the repeat runs; an effect the other way counts as inactive or inconclusive;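 note: compound exposure lasted 16 hr before ATP read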; note: potency is the fitted concentration of half-maximal effect). To be noted: RORgamma reporter cell line viability counter screen; series mostly up to 92.2 µM. In outline: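 Luminescence from CellTiter-Glo after 30 min at room temperature reported cellular ATP as the cytotoxicity measure. Cells were the CHO reporter line with doxycycline-induced ROR-gamma expression, exposed to compound for 16 hr at 37 C.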

Assay [5] addresses Arylsulfatase A (Homo sapiens) (UniProt P15289). The assay is described as follows: qHTS screen for enhancers of Arylsulfatase A (ASA1): LOPAC Validation Assay (AID 720538). Note: 0% is about no effect. To be noted: ASA enzyme activity, LOPAC qHTS enhancer assay; series mostly up to 57.5 µM. In outline:
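Cell-based enhancement test: residual ASA activity in SV40-transformed I179S patient fibroblasts is measured by pNCS turnover (0.5mM final, 14h, room temperature) following 48h compound incubation; higher fluorescence indicates activation.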

Assay [6] can be described thus: qHTS for compounds that reverse cellular toxicity of Amyloid beta (A-beta) peptide in yeast: LOPAC Validation Assay (AID 720559).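 Note: plate controls were DMSO for no effect and equimolar ferric chloride plus clioquinol rescue for full effect.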 As to conditions: yeast expressing A-beta; series mostly up to 46.1 µM. In outline:
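Here, A-beta-toxic yeast grow with test compounds at 30 C for 48 hr before optical density at 600 nm is recorded; data are normalized against DMSO and the FeCl3-clioquinol control.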

Assay [7] is described as follows: qHTS for Activators of Parkin Expression: LOPAC Validation Assay (NLuc Reporter) (AID 720572). As to conditions: Parkin promoter NanoLuc reporter cells, luminescence, percent of positive control, DMSO as zero; series mostly up to 46.1 µM. In outline: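 Neuronal cells with a Parkin promoter-driven FLuc/NLuc coincidence reporter were treated 24 h at 37 C in 7-point dose response (LOPAC). NLuc luminescence read after FLuc; signals normalized to DMSO and positive control (100%).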

Assay [8] can be described thus: qHTS for Activators of Parkin Expression: LOPAC Validation Assay (FLuc Reporter) (AID 720573). To be noted: Cell line, PRKN promoter firefly luciferase reporter, vehicle wells = 0, positive control = 100%; series mostly up to 46.1 µM. In outline: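 Readout is FLuc luminescence from neuronal reporter cells (Parkin promoter, FLuc plus NLuc) after 24 h compound exposure in dose response. Values normalized to neutral DMSO and positive-control compounds.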

Sequence of Peroxisome proliferator-activated receptor alpha (Homo sapiens) (Q07869 whole entry, looked up, the tested form may be a part): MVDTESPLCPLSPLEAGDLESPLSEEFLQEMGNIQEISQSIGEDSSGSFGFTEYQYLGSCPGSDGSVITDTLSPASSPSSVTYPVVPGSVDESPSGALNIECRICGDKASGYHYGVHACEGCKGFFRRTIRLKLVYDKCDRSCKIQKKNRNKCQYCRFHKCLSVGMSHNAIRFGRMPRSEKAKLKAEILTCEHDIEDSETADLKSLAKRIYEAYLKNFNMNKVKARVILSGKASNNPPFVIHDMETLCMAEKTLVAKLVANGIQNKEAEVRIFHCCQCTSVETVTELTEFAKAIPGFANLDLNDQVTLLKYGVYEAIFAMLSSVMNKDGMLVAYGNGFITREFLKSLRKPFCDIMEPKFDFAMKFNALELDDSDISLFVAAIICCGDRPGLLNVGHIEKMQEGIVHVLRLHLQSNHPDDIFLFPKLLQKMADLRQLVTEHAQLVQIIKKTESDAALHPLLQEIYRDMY
Sequence of Nuclear receptor ROR-gamma (Homo sapiens) (P51449 whole entry, looked up): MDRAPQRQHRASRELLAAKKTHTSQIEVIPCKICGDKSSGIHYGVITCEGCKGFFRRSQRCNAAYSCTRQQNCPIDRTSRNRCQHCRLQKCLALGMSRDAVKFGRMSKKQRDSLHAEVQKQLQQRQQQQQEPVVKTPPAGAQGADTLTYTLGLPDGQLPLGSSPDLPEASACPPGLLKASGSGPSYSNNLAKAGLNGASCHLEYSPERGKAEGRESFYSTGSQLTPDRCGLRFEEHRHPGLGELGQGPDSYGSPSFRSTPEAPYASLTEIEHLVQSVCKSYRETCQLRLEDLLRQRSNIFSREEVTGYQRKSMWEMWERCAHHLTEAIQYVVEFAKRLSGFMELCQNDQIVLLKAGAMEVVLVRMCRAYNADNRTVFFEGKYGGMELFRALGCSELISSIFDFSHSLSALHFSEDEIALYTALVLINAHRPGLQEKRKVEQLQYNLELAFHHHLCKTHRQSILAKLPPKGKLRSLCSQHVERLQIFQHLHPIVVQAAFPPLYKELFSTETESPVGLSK
Sequence of Arylsulfatase A (Homo sapiens) (P15289 whole entry, looked up): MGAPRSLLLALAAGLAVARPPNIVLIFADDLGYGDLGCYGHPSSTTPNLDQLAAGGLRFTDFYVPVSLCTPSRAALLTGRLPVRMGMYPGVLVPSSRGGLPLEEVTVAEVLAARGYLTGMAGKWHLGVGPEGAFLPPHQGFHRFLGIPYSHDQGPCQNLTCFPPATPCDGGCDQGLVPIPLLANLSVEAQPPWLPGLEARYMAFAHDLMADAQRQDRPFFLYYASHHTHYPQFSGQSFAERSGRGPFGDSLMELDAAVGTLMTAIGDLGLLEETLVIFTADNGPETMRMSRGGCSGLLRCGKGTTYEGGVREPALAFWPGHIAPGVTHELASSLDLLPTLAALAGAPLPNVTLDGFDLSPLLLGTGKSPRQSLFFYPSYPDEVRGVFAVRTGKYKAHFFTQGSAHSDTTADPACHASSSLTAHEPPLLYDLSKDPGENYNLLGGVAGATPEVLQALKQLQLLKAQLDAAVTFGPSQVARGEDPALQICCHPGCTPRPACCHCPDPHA

With `CCOCCOC(C)=O`, the max response in assay [1] is 0.307%. Moreover, the Potency result in assay [2], in assay [3] and in assay [4] was “inactive” each time.

For `CCCCCCCCc1ccc(O)cc1`, the max response in assay [1] was 18.3% and 5.8%. Also, the Potency result in assay [2] is “inactive”.

Consider `O=S(=O)(O)C(F)(F)C(F)(F)C(F)(F)C(F)(F)C(F)(F)C(F)(F)C(F)(F)C(F)(F)F`, for which, in assay [1], the max response is -0.394% and 4.02%. Also, the Potency result in assay [3] was “inactive”.

Take `O=C(O)CCCOc1ccc(Cl)cc1Cl`: the max response in assay [1] was 5.21%. The Potency result in assay [3] was “inactive”.

Turning to `C=CCC1=C(C)C(OC(=O)C2C(C=C(C)C)C2(C)C)CC1=O` (stereo not given), in assay [1], the max response was 4.18%. Besides, the Potency result in assay [3] was “inactive”.

As for `COCCOCCO`, the max response in assay [1] is -0.0911% and 0.363%. Further, the Potency result in assay [3] is “inactive”.

With `Nc1ccc([N+](=O)[O-])cc1`, the max response in assay [1] is -2.66%. The Potency entry in assay [2], in assay [3] and in assay [4] was “inactive” throughout.

As for `COc1nn(CSP(=S)(OC)OC)c(=O)s1`, the max response in assay [1] was -1.93%. Besides, in assay [3], the Potency entry was “inactive”.

For `CCO/N=C(\CC)C1=C(O)CC(c2c(C)cc(C)cc2C)CC1=O` (stereo not given), in assay [1], the max response was -0.461%. For the same compound, the Potency entry in assay [3] is “inactive”.

For `c1cc2ccc3cccc4ccc(c1)c2c34`, in assay [1], the max response was -3.14% and -4.98%. Besides, the Potency entry in assay [2], in assay [3] and in assay [4] was “inactive” throughout.

For the compound `O=S(=O)(O)C(F)(F)C(F)(F)C(F)(F)C(F)(F)F`, the max response in assay [1] is 5.33% and 1.27%. Besides, the Potency entry in assay [3] is “inactive”.

For the compound `CCCCC(CC)COC(=O)c1ccccc1C(=O)O` (stereo not given), the Potency in assay [1] is 28.2 µM (active).

On to `C1CCC(NC2CCCCC2)CC1`, for which, in assay [1], the max response is 0.749% and -0.258% and -1.01%. For the same compound, the Potency entry in assay [2], in assay [3] and in assay [4] was “inactive” each time.

As to `O=[N+]([O-])c1c2ccccc2cc2ccccc12`, in assay [1], the max response is 5.89%. In addition, the Potency entry in assay [2] and in assay [4] was “inactive” each time.

For `O=S(=O)(c1ccc(Cl)cc1)c1ccc(Cl)cc1`, the max response in assay [1] was 2.6% and -3.68% and -3.44%. The Potency entry in assay [2], in assay [3] and in assay [4] was “inactive” in each case.

For `COC(C)(C)CCCC(C)C/C=C/C(C)=C/C(=O)OC(C)C` (stereo not given), in assay [1], the max response was 3.83% and 3.99%. The Potency entry in assay [2] was “inactive”.

With `CCCN(CCC)c1c([N+](=O)[O-])cc(S(N)(=O)=O)cc1[N+](=O)[O-]`, the max response in assay [1] was 9.4%. Besides, the Potency entry in assay [3] is “inactive”.

On to `CCCCOC(=O)c1ccccc1C(=O)OCc1ccccc1`, for which the max response in assay [1] was -3.94% and -0.0123%. Moreover, the Potency result in assay [2], in assay [3] and in assay [4] was “inactive” in each case.

On to `Clc1cnc(Oc2ccc(Oc3ncc(Cl)cc3Cl)cc2)c(Cl)c1`, for which the max response in assay [1] was 2.8%. Moreover, the outcome in assay [5], in assay [6], in assay [7] and in assay [8] was inactive. Moreover, in assay [3], the Potency result is “inactive”.

Turning to `CC(=O)[O][Hg][c]1ccccc1`, the max response in assay [1] was -13.3% and -4.57%. In addition, the results for the Potency in assay [2] and in assay [4] were 0.531 µM (active) and 1.33 µM (active), respectively. Also, the Potency result in assay [3] was “inactive”.

Regarding `O=[N+]([O-])/N=C1\NCCN1Cc1ccc(Cl)nc1`, the max response in assay [1] was -0.352%. Besides, the Potency result in assay [3] was “inactive”.

As for `Nc1ccc(Cl)cc1`, in assay [1], the max response was 8.91%. Also, the Potency result in assay [2], in assay [3] and in assay [4] was “inactive” in each case.

Consider `Nc1c(Cl)c(Cl)c(Cl)c(Cl)c1Cl`, for which, in assay [1], the max response is -0.704%. In addition, in assay [3], the Potency result was “inactive”.

Take `Nc1ccc(Cl)cc1N`: the max response in assay [1] was -5.6% and -0.828%. Besides, the Potency result in assay [2] and in assay [4] was “inactive” in each case.

On to `CCCCCCCCCC(CC)c1ccc(S(=O)(=O)O)cc1` (stereo not given), for which the max response in assay [1] is 1.36%. For the same compound, in assay [3], the Potency result is “inactive”.

`CC(C)Oc1cccc(NC(=O)c2ccccc2C(F)(F)F)c1`: in assay [1], the max response is 3.69%. Further, the Potency entry in assay [3] was “inactive”.

On to `O=[N+]([O-])c1c(Cl)c(Cl)cc(Cl)c1Cl`, for which the max response in assay [1] was 0.293%. Further, the Potency result in assay [2], in assay [3] and in assay [4] was “inactive” in each case.

Turning to `O=[N+]([O-])c1cc([N+](=O)[O-])c2ccccc2c1`, in assay [1], the max response was -4.32%. The Potency result in assay [2] and in assay [4] was “inactive” in each case. Moreover, in assay [3], the Potency was 42.2 µM (active).

Regarding `Nc1ccc(Sc2ccc(N)cc2)cc1`, in assay [1], the max response is -3.47% and -0.953%. Further, the Potency result in assay [2], in assay [3] and in assay [4] was “inactive” each time.

`O=C(Nc1ccccc1-c1ccc(Cl)cc1)c1cccnc1Cl`: in assay [1], the max response was 0.0876%. Also, the Potency entry in assay [3] was “inactive”.

In the case of `OCCCBr`, in assay [1], the max response was -3.35%. Further, the Potency result in assay [2], in assay [3] and in assay [4] was “inactive” each time.

Regarding `ClC1=C(Cl)[C@]2(Cl)[C@@H]3[C@@H]4C[C@@H]([C@H]5O[C@@H]45)[C@@H]3[C@@]1(Cl)C2(Cl)Cl`, in assay [1], the max response was 12.3%. Further, in assay [3], the Potency entry was “inactive”.

In the case of `O=C(O)C(Cl)Cl`, the max response in assay [1] was -0.693% and -4.76%. In addition, the Potency entry in assay [2] and in assay [3] was “inactive” each time.

Regarding `CN(C)NC(=O)CCC(=O)O`, the max response in assay [1] is 0.401% and -4.12%. The Potency entry in assay [2], in assay [3] and in assay [4] was “inactive” in each case.
